About 50,000 (12%) of roughly 420,000 compounds were called active. Entries that show only a call come without a potency. About 26% were inconclusive and are not listed. Calls follow the shape of the dose curve; as a rule, active = well fitted inhibition curve with a large enough effect; inconclusive = small, poorly fitted or top-dose-only effect; inactive = flat fitted curve, though single readings scatter. This excerpt belongs to a sample that is enriched for actives.
Experiment: qHTS for Inhibitors of human tyrosyl-DNA phosphodiesterase 1 (TDP1): qHTS in cells in presence of CPT; also: nearly all actives have a fitted effect of over 55% in size
Conditions: chicken DT40 Tdp1-/-;hTDP1 cells + 20 nM CPT, ATP luminescence, 48 h; series mostly up to 46.2 µM
Method in brief: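 Cell growth measured by CellTiter-Glo luminescence after a minimum 48 h, 37 C compound exposure with 20 nM CPT in Tdp1-knockout DT40 cells stably expressing hTDP1, seeded 400/well; qHTS titration format.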
In the case of `CCOc1ccc(OCC)c(Nc2nc3ccccc3n3nnnc23)c1`, the Potency is reported as “inactive”. In the case of `CC(C)c1cc(C(=O)O)n[nH]1`, the Potency is reported as “inactive”. With `O=c1oc(-c2ccco2)nc2sc3c(c12)CCCCC3` the Potency was “inactive”. With `CCOC(=O)c1cnc(-n2nc(C)cc2C)nc1Nc1cccc(C(C)=O)c1` the Potency was 16.4 µM (active). In the case of `CCCS(=O)(=O)NC(=O)C1(C)CCCN(C(=O)c2cc(C)on2)C1` (stereo not drawn), the Potency is reported as “inactive”. With `S=C(Nc1cccc(Cl)c1)Nc1ccc2c(c1)OCCO2` the Potency was “inactive”. With `CC1CN(Cc2ccccc2)C(=S)NC1=O` (stereo not drawn) the Potency was “inactive”. With `Cc1nc2ccccc2c(=O)n1NC(=O)c1ccc(Cl)c([N+](=O)[O-])c1` the Potency was “inactive”. For `Cc1ccc(C(=O)Nc2ccn(C)n2)cc1`, the Potency was “inactive”. For `COCCn1c(SCC(=O)Nc2nc(C)cs2)nnc1C(C)C`, the Potency was “inactive”. For `CCn1c2c(c(=O)n3ncc(C(=O)N4CCN(c5ccccc5)CC4)c13)CN(Cc1ccc(OC)cc1)CC2`, the Potency was 16.4 µM (active). With `Cc1ccccc1OCC(O)CN1CCN(c2ccccn2)CC1` (stereo not drawn) the Potency was “inactive”. With `CC1(C(=O)NS(=O)(=O)Cc2cccc(Cl)c2)CCN1C(=O)Cc1ccccc1` (stereo not drawn) the Potency was “inactive”. In the case of `O=c1[nH]n2c(=O)c3c([nH]c2c1N=Nc1ccccc1)CCC3`, the Potency is reported as “inactive”. For `CCc1ccc(C(=O)OCC(=O)NCC(F)(F)F)cc1`, the Potency was “inactive”. With `CC(C)(C)OC(=O)NCCCCCC(=O)N/N=C/c1coc2ccccc2c1=O` the Potency was “inactive”. For `CC1(C)C/C(=N/Nc2ccc([N+](=O)[O-])cc2[N+](=O)[O-])C(C)(C)O1`, the Potency was “inactive”. With `NC(=O)C1=C[C@@H](c2ccc3c(c2)OCO3)C[C@@H](OCCCCO)O1` the Potency was “inactive”. With `Cc1cc(C(=O)COC(=O)CNC(=O)c2ccc(F)cc2)c(C)n1Cc1ccco1` the Potency was “inactive”. For `CC(C)CCNC(=O)c1ccc2c(Cl)c3c(nc2c1)CCC3`, the Potency was “inactive”. For `COc1ccc(-c2nc3ccccc3o2)cc1NC(=O)c1cc([N+](=O)[O-])ccc1N1CCOCC1`, the Potency was “inactive”. With `O=C(CSc1nnc(SCc2ccc(F)cc2)s1)Nc1ccc(C(=O)O)cc1` the Potency was “inactive”. With `CCn1cc(C(=O)N[C@@H](C)C(=O)NCCO)c(=O)c2cc3c(cc21)OCO3` the Potency was “inactive”. In the case of `CCOc1ccccc1NC(=O)CCn1cnnn1`, the Potency is reported as “inactive”. With `CC(=O)c1ccc(NC(=O)C2CCN(S(=O)(=O)c3c(C)noc3/C=C/c3ccc(C)cc3)CC2)cc1` the Potency was “inactive”. In the case of `Cc1cc(C)c2nc(N3CCC(C(=O)NCCN4CCOCC4)CC3)sc2c1`, the Potency is reported as “inactive”. In the case of `CCOC(=O)N1CCC(Nc2c(NCCN3CCN(c4cccc(Cl)c4)CC3)c(=O)c2=O)CC1`, the Potency is reported as “inactive”. For `O=C(CCC(=O)Nc1ccccc1)N/N=C/c1ccccc1F`, the Potency was “inactive”. In the case of `COc1ccc(NC(=O)C(CC(C)C)NC(=O)C2CCC(C)CC2)cc1` (stereo not drawn), the Potency is reported as “inactive”. For `COc1ccc2c(C)cc3nnnn3c2c1`, the Potency was “inactive”. In the case of `C[C@H]1CCC(=O)N([C@H](CSc2ccccc2)Cc2ccccc2)CC1`, the Potency is reported as “inactive”. With `O=C(Nc1cccc(NC(=O)c2cccc(F)c2)c1)c1ccccc1` the Potency was “inactive”. In the case of `O=C(CSc1nnc(-c2c[nH]c3ccccc23)o1)c1ccccc1`, the Potency is reported as “inactive”. In the case of `CN(C)/C(=N\OC(=O)c1ccccc1)c1nonc1N`, the Potency is reported as “inactive”. In the case of `O=C(Nc1ccc(S(=O)(=O)Nc2nccs2)cc1)c1cccc(S(=O)(=O)N2CCOCC2)c1`, the Potency is reported as “inactive”. With `N/C(=N\OC(=O)Nc1ccc(Cl)c(Cl)c1)c1ncc(C(F)(F)F)cc1Cl` the Potency was “inactive”. In the case of `O=C(NC(Cc1ccccc1)C(=O)O)/C(=C\c1ccccc1)NC(=O)c1ccco1` (stereo not drawn), the Potency is reported as “inactive”. In the case of `COc1cccc(CN(C)CC(=O)NCc2ccccc2Cl)c1OC`, the Potency is reported as “inactive”. With `COc1ccc(/C=N/Nc2nc3ccccc3c(=O)[nH]2)cc1` the Potency was “inactive”. For `COc1ccc(S(=O)(=O)NCC(c2ccc(N(C)C)cc2)N2CCc3ccccc32)cc1OC` (stereo not drawn), the Potency was “inactive”. With `COC(=O)C[C@@H]1C=C[C@@H](NC(=O)c2cccnc2)[C@@H](CO)O1` the Potency was “inactive”. For `O=S(=O)(c1ccc(F)cc1)N1CC=C(c2ccccc2)CC1`, the Potency was “inactive”. In the case of `Cc1ccc(-c2nc3ccc(Br)cn3c2Cc2ccccc2C(F)(F)F)cc1`, the Potency is reported as 16.4 µM (active). With `COc1ccc(S(=O)(=O)Nc2ccc(O)c(Sc3nc4ccccc4s3)c2)cc1` the Potency was “inactive”. With `Cc1c(NC(=O)c2cccnc2)c(=O)n(-c2ccccc2)n1C` the Potency was “inactive”. For `O=C1C(Cc2ccc(O)cc2)NC(=S)N1Cc1ccccc1` (stereo not drawn), the Potency was “inactive”. In the case of `CCCn1c(=N)n(CC(=O)c2ccc(Cl)c(Cl)c2)c2ccccc21`, the Potency is reported as 10.3 µM (active). In the case of `CC1CCCN(CC(=O)Nc2cc(Cl)ccc2Oc2ccccc2)C1` (stereo not drawn), the Potency is reported as 25.9 µM (active). In the case of `CC(=O)Nc1cccc(OCC(=O)/C=C2\N(C)c3ccccc3C2(C)C)c1`, the Potency is reported as 6.51 µM (active). With `CCCOc1ccc(F)cc1-c1cc(C(=O)Nc2ccc(F)c(Cl)c2)[nH]n1` the Potency was 14.6 µM (active). In the case of `CCN1CCN(CCCNC(=O)c2ccc3c(c2)sc2nc(-c4ccc(OC)cc4)cn23)CC1`, the Potency is reported as 0.92 µM (active). For `O=C(Nc1nc(-c2cccnc2)cs1)c1ccccc1F`, the Potency was “inactive”. With `COC(=O)C1=C(C(=O)OC)[C@@H]2N(C)c3ccccc3[C@@]23C[C@@H](C(=O)OC)N(C(=O)c2ccco2)C3=N1` the Potency was “inactive”. In the case of `O=C(Oc1ccc(-c2nc(-c3ccccn3)no2)cc1)c1ccccc1`, the Potency is reported as 8.2 µM (active). In the case of `O=C1C2CCCN2C(=O)N1CCCCN1CCN(c2cccc(C(F)(F)F)c2)CC1` (stereo not drawn), the Potency is reported as “inactive”. For `C=CCOc1c(Br)cc(/C=N\n2nnnc2N)cc1OC`, the Potency was “inactive”. For `CCCC1C(=O)N2C(N(C)C)=Nc3ccc(C)cc3N2C1=O` (stereo not drawn), the Potency was “inactive”. In the case of `O=C(N/N=C/c1ccc(Br)o1)c1cncc(Br)c1`, the Potency is reported as “inactive”. For `CCOc1ccc(CCNC(=O)Cn2nc(CC)n3c(cc4sc(CC)cc43)c2=O)cc1OCC`, the Potency was 16.4 µM (active). In the case of `O=C(COc1ccc([N+](=O)[O-])cc1)Nc1ccc(N2CCCC2)cc1`, the Potency is reported as “inactive”. For `COC(=O)c1c(-c2ccsc2)oc2ccc(-c3cc(OC)c(OC)c(OC)c3)cc12`, the Potency was 18.4 µM (active). For `CCCn1nc(C(=O)NNC(=O)CSCC(=O)Nc2cc(C)on2)c2ccccc2c1=O`, the Potency was “inactive”. For `Cc1ccc(CN2CCN(c3ncccn3)CC2)c(C)c1`, the Potency was “inactive”. In the case of `COc1cc(-c2noc(C3CCCN(S(=O)(=O)c4cccc(Cl)c4)C3)n2)cc(OC)c1OC` (stereo not drawn), the Potency is reported as 12.6 µM (active). For `COc1cc(/C(=C/c2ccccc2)c2ccccc2)c2c(c1)oc1ccccc12`, the Potency was “inactive”. For `COc1ccc(OC)c(Nc2nc3ccccc3n3cnnc23)c1`, the Potency was 4.11 µM (active). With `Cc1ccc(CNC(=O)CCC(=O)N2Cc3ccccc3Oc3ncccc32)cc1` the Potency was “inactive”. With `O=S(=O)(Nc1ccc(OC(F)(F)F)cc1)c1cccc2nonc12` the Potency was “inactive”.
Potency is read from the fitted curve at half-maximal effect.
